Hit rate of the full screen: of about 16,000 compounds, about 5,700 (36%) were called active. About 24% were inconclusive and are not listed. Calls follow the shape of the dose curve; as a rule, active = well fitted curve in the direction sought with a large enough effect; inconclusive = small, poorly fitted or top-dose-only effect, or effect the other way; inactive = no such curve, though single readings can be large or run the other way. This is one part of the list.
Each compound was assayed against Cytochrome P450 1A2 (Homo sapiens) (UniProt P05177) (assay: Cytochrome panel assay with activity outcomes). Settings: recombinant CYP, pro-luciferin dealkylation, luminescence, p450-cyp1a2; series mostly up to 57.1 µM; activity, negative = inhibition: at the top concentration.
% is scaled to controls: 0 for no effect and ±100 for the full control effect.

Cytochrome P450 1A2 (Homo sapiens), sequence (P05177 whole entry, looked up): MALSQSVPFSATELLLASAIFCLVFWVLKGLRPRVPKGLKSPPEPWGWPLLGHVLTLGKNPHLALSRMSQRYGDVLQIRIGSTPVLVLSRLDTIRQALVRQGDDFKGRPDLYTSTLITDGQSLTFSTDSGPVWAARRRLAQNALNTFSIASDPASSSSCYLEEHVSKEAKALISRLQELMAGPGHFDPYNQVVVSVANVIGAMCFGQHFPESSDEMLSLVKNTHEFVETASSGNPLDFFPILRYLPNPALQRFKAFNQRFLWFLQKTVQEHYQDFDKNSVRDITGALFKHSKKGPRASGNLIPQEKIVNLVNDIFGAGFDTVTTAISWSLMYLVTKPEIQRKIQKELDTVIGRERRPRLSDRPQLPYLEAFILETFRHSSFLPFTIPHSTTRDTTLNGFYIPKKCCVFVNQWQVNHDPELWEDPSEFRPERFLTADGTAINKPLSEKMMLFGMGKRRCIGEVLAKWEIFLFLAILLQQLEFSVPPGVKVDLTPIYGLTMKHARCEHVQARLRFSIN

Row | SMILES | AC50 | activity, negative = inhibition
1 | Cc1ccc(OCC(=O)NNC(=O)CCC(=O)Nc2ccc(C)cc2C)cc1 | – | -2.46% (inactive)
2 | CCOc1ccc(/C=C/C2=Cc3c(sc(NC(=O)CSc4n[nH]c(N)n4)c3C#N)C(C)(C)C2)cc1 | – | -14.8% (inactive)
3 | CCCC(=O)Nc1nc(-c2ccc3c(c2)CCN3S(C)(=O)=O)cs1 | – | -3.69% (inactive)
4 | COc1ccc(/C=N/Nc2snc(SC)c2C#N)cc1OC | 0.708 µM (active) | –
5 | COc1ccc(S(=O)(=O)N2CCC(N3CCCCC3)CC2)cc1 | – | 8.73% (inactive)
6 | CCc1ccc(NC(=S)N2CCN(c3cccc(C(F)(F)F)c3)CC2)cc1 | – | -15.9% (inactive)
7 | Cc1noc(C)c1C(=O)N1CCC[C@@]2(CCN(C(=O)NC(C)C)C2)C1 | – | -23.1% (inactive)
8 | COc1ccc(-n2c(CNc3ccc(C)cc3)nnc2SCC(=O)Nc2nc(-c3ccccc3)cs2)cc1 | – | -23.7% (inactive)
9 | Cc1ccnc(N)c1 | – | -19.7% (inactive)
10 | Cc1c(NC(=O)C2CCN(S(=O)(=O)c3ccc(Cl)cc3)CC2)c(=O)n(-c2ccccc2)n1C | – | 15.2% (inactive)
11 | CCOC(=O)CNc1c(-c2ccccc2)nc2ccc(Cl)cn12 | 1.58 µM (active) | –
12 | CCOC(=O)C1CCCN(S(=O)(=O)c2ccccc2)C1 (configuration not stated) | – | -11.5% (inactive)
13 | COc1ccc2c(c1[N+](=O)[O-])CCC/C2=N/OC(=O)c1cccc2ccccc12 | 0.794 µM (active) | –
14 | O=C(Nc1nnc(C2CC2)s1)c1ccc(S(=O)(=O)c2ccccc2)cc1 | – | -13.1% (inactive)
15 | CN(C)c1ccc(-c2nc(N(C)Cc3ccco3)c3ccccc3n2)cc1 | 0.631 µM (active) | –
16 | CCN(/C=N/c1sc2c(c1C#N)CCCCC2)CC | 2.51 µM (active) | –
17 | OC(COc1ccc(OCC(O)CN2CCCCCC2)cc1)CN1CCCCCC1 (configuration not stated) | – | 4.84% (inactive)
18 | C[C@@]1(C(NC(=O)c2ccccc2)c2ccc(-c3ccccc3)cc2)C[C@H]1C1CCCCC1 (some centres not stated) | – | 7.91% (inactive)
19 | O=C(O)c1ccccc1C1c2ccccc2Oc2ccccc21 | – | -20.4% [at 2.29 µM] (inactive)

Row | SMILES | AC50 | activity, negative = inhibition
20 | COc1ccc(C(=O)NCC(c2ccc(F)cc2)N2CCOCC2)cc1S(=O)(=O)N1CCCC1 (configuration not stated) | 10 µM (active) | –
21 | Cc1nnc(N(C)C(=O)c2ccccn2)s1 | – | -21.3% (inactive)
22 | Cc1ccc(SCc2ccc(C(=O)NCc3ccncc3)cc2)cc1 | 0.355 µM (active) | –
23 | COC(=O)C/C=C\[C@@H](C)[C@@H](/C=N\O[C@@H](C)CN1CCCCc2nc(C)c(C)cc21)NS(=O)(=O)c1ccc(C)cc1 | – | -4.63% [at 11.4 µM] (inactive)
24 | c1ccc(NN(Cc2cnccn2)c2ccccc2)cc1 | 2 µM (active) | –
25 | O=C(c1cccc(C(F)(F)F)c1)N1CCC(O)(CS(=O)(=O)Cc2ccccc2)CC1 | – | 6.59% (inactive)
26 | Fc1ccc(COc2ccc(Br)cc2CNCc2ccncc2)cc1 | 0.316 µM (active) | –
27 | Cc1ccc(-n2nc(C)c3c2OC(N)=C(C#N)C3c2ccco2)cc1 (configuration not stated) | 8.91 µM (active) | –
28 | NC(=O)C1(N2CCCCC2)CCN(C(=S)Nc2ccc(Cl)cc2)CC1 | – | -4.97% (inactive)
29 | C=CC[N+]1(CC#CCOC(c2ccccc2)c2ccccc2)CCOCC1 | – | -6.25% (inactive)
30 | CC[C@@H]1CC(=O)N(SC[C@H](N)C(=O)O)C1=O | – | -14.7% [at 11.4 µM] (inactive)
31 | O=c1[nH]c(=S)[nH]nc1Cc1ccccc1 | – | -3.25% (inactive)
32 | CCOc1cc(/C=C2\N=C(C)OC2=O)cc(Br)c1OCC(=O)OC | 17.8 µM (active) | –
33 | O=C(NNC(=S)Nc1ccccc1)C1CC1 | – | -21.2% (inactive)
34 | Cc1ccc(NC(=O)c2sc3ccccc3c2Cl)nc1 | 2.51 µM (active) | –
35 | C/C(CCC(=O)OC[C@@H]1O[C@H](C#Cc2ccccc2)C=C[C@@H]1Oc1ccc(C)cc1)=N/OC[C@@H](C)[C@H](OCc1ccccc1)C(C)C | – | -1.97% [at 11.4 µM] (inactive)
36 | O=C(CCCCC(=O)Nc1c(I)cc(I)c(C(=O)O)c1I)Nc1c(I)cc(I)c(C(=O)O)c1I | – | -8.15% [at 25.6 µM] (inactive)
37 | COCOc1ccc(Br)cc1C(=O)[C@H]1O[C@H]1c1cccc(OC)c1 | – | -9.07% [at 11.4 µM] (inactive)
38 | CN1CCN(CCCNC(=O)C2CCN(c3nnc(-n4cccc4)s3)CC2)CC1 | – | -5% (inactive)

Row | SMILES | AC50 | activity, negative = inhibition
39 | COc1cccc(-c2ccc3ncnc(Nc4ccccc4)c3c2)c1 | 1 µM (active) | –
40 | Cc1cn([C@H]2C[C@H](O)[C@@H](COC(N)=O)O2)c(=O)[nH]c1=O | – | -14.6% [at 2.29 µM] (inactive)
41 | CC(=O)N1CCC2(CC1)CCN(c1ccc(-c3ccccc3)cc1)CC2 | 10 µM (active) | –
42 | N#Cc1cccc(-c2ccc3ncnc(NCc4ccccc4)c3c2)c1 | 0.1 µM (active) | –
43 | Cc1ccc(/C=C2\Sc3ccccc3C2=O)s1 | 1.78 µM (active) | –
44 | O=C(CSc1nc2ccccc2s1)N1c2ccccc2Sc2ccc(C(F)(F)F)cc21 | 1.12 µM (active) | –
45 | COc1cccc(Cn2c(=O)c(-c3ccc(Cl)cc3)nc3cnc(N4CCN(C)CC4)nc32)c1 | – | -16.3% (inactive)
46 | CCC(C(=O)NC(C)(C)C)N(C(=O)Cn1nnc(-c2cccs2)n1)c1cnc2ccccc2c1 (configuration not stated) | – | -18.4% (inactive)
47 | COc1cc(OC)cc(C(=O)NC(=S)Nc2ccc(Cl)c(C(=O)O)c2)c1 | – | -4.61% (inactive)
48 | C=CC[C@H](N)C(=O)O | – | -2.54% (inactive)
49 | COc1ccc(Oc2ncc3nc(-c4cc(F)cc(F)c4)c(=O)n(C)c3n2)cc1 | 3.16 µM (active) | –
50 | Cc1cc2cc(C)c3nnc(SCC(=O)NCc4ccc5c(c4)OCO5)n3c2cc1C | 20 µM (active) | –
51 | CCOC(=O)c1cnc(SCCc2ccccc2)nc1N | 25.1 µM (active) | –
52 | CCN1C(=O)[C@H]2[C@H]3[C@H](O)[C@H](O)C/C(=N/O[C@@H](C)c4cn([C@H]5COC[C@H]5O)nn4)[C@@H]3CC[C@@H]2C1=O | – | -9.43% [at 11.4 µM] (inactive)
53 | O=c1c2ccccc2ncn1CCCSc1ccccc1 | 7.08 µM (active) | –
54 | c1cc(NC2CC2)nc(-c2ccoc2)n1 | 0.251 µM (active) | –
55 | Cc1ccc(S(=O)(=O)N(CC(=O)N/N=C/c2ccc(F)cc2)c2cccc3cccnc23)cc1 | – | -19.5% (inactive)
56 | Oc1ccc(OCc2ccccc2)cc1 | 1.58 µM (active) | –
57 | Cc1ccc2nc(N3CCN(S(=O)(=O)c4ccc5c(c4)OCCO5)CC3)c(C#N)cc2c1 | – | -24.7% (inactive)

Reference: PubChem BioAssay AID1851 (National Center for Advancing Translational Sciences (NCATS), 2009)
